# Data taken from PubChem BioAssay AID683 (University of Pittsburgh Molecular Library Screening Center, 2007).
# The other results are listed elsewhere or left out. Unmarked numbers belong to inactive results. Cut-off read from the data, not from the text of the source: active = EC50 below about 50 µM; inactive = the rest.
# Assay: H2O2 producers via compound redox cycling – biochemical, 1.0 mM DTT, Cdc25B catalytic domain, artefact control, dose response (AID 683)
# Details: cell-free redox cycling H2O2 generation
row,SMILES,EC50 [µM]
1,c1ccc(CSc2nnc(-c3ccco3)c(-c3ccco3)n2)cc1,> 50
2,COc1cccc2c(C)c(C(=O)O)[nH]c12,> 50
